Experiment [1] in a line: NCI Yeast Anticancer Drug Screen. Data for the rad50 strain (AID 155).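 Also: 0% = growth of vehicle-only cultures of the same strain.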 As to conditions: S. cerevisiae rad50 strain growth inhibition, active compounds read high. An outline of the steps: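 Yeast carrying a defined DNA repair defect were exposed to test compounds, and growth was compared with vehicle-treated controls to give percent inhibition.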
The nature of experiment [2]: NCI Yeast Anticancer Drug Screen. Data for the mec2-1 strain (AID 157). As to conditions: S. cerevisiae mec2-1 strain, active compounds read high. Put shortly: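 Each compound was tested on mec2-1 yeast, a strain altered in DNA damage repair or cell cycle control. Growth inhibition is reported relative to vehicle.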
Experiment [3] can be described thus: NCI Yeast Anticancer Drug Screen. Data for the sgs1 mgt1 strain (AID 161).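 Also: 0% = growth of cultures given vehicle only.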 As to conditions: S. cerevisiae sgs1 mgt1 strain, active compounds read high. An outline of the steps: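 Inhibition of yeast growth, normalised to vehicle-treated controls, is reported for a strain bearing genetic alterations in DNA damage repair.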
A short description of experiment [4]: NCI Yeast Anticancer Drug Screen. Data for the cln2 rad14 strain (AID 165).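 Also: 0% = growth equal to vehicle treated cultures.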 The following applies: S. cerevisiae cln2 rad14 strain, active compounds read high. Put shortly: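 Test compounds were added to cln2 rad14 yeast cultures; inhibition of growth was then determined by comparison with vehicle treatment.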
Experiment [5] in a line: NCI Yeast Anticancer Drug Screen. Data for the bub3 strain (AID 167). As to conditions: S. cerevisiae bub3 mutant strain, active compounds read high. An outline of the steps: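 Compounds were applied to a genetically altered yeast strain carrying a cell-cycle control defect. Growth inhibition was scored against vehicle-treated controls.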
Experiment [6] in a line: NCI Yeast Anticancer Drug Screen. Data for the mlh1 rad18 strain (AID 175). The following applies: S. cerevisiae mlh1 rad18 strain growth inhibition, active compounds read high. Put shortly:
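Inhibition values reflect reduced growth of mutant yeast versus vehicle-treated controls following compound exposure; the mutations affect DNA damage repair.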

The mark [7] stands for this setting: at 5.0 µM (retest, dose inferred, filed as 0.5).
Setting [8] is: at 50.0 µM (retest, dose inferred, filed as 5.0).

SMILES strings stand for the structures. Compounds without any hit were thinned out: in the full panel of roughly 79,000, 15% have a hit. Unmarked numbers belong to inactive results. Active and inactive are the calls of the source. Rule as the data show it: active = growth inhibition above about 70%; inactive = the rest.

Consider `CNC(=O)OC1/C(C)=C\C(C)C(O)C(OC)CC(C)CC2=C(OC)C(=O)C=C(C2=O)N(C)C(=O)/C(C)=C/C=C\C1OC` (stereo not given), for which the growth inhibition in experiment [1] (setting [7]) was -24%; in experiment [1] (setting [8]), 25%; in experiment [1] (at 50.0 µM), 65%; in experiment [2] (setting [7]) it was -28%; in experiment [2] (setting [8]), 70% (active); in experiment [2] (at 50.0 µM), 83.8% (active). The growth inhibition in experiment [3] (setting [7]) is -22%; in experiment [3] (setting [8]) it was 39%; in experiment [3] (at 50.0 µM), 65.8%; in experiment [4] (setting [7]), 8%; in experiment [4] (setting [8]), 68%; in experiment [4] (at 50.0 µM), 50%. Besides, the growth inhibition in experiment [5] (setting [7]) was 9%; in experiment [5] (setting [8]), 80% (active); in experiment [5] (at 50.0 µM), 73.6% (active); in experiment [6] (setting [7]), -3%; in experiment [6] (setting [8]), 68%; in experiment [6] (at 50.0 µM), 51%.

As for `O=C(O)c1ccc2ccccc2c1C(=O)c1cccc2ccccc12`, the growth inhibition in experiment [1] (setting [7]) was 12%; in experiment [1] (setting [8]), 12%; in experiment [1] (at 50.0 µM), 86.8% (active); in experiment [2] (setting [7]), 1%; in experiment [2] (setting [8]), 8%; in experiment [2] (at 50.0 µM), 83.5% (active). Moreover, the growth inhibition in experiment [3] (setting [7]) was 0%; in experiment [3] (setting [8]) it was 21%; in experiment [3] (at 50.0 µM), 90.4% (active); in experiment [4] (setting [7]) it was 7%; in experiment [4] (setting [8]), 9%; in experiment [4] (at 50.0 µM), 92.1% (active). The growth inhibition in experiment [5] (setting [7]) was 0%; in experiment [5] (setting [8]) it was 3%; in experiment [5] (at 50.0 µM) it was 83.2% (active); in experiment [6] (setting [7]), -5%; in experiment [6] (setting [8]), 15%; in experiment [6] (at 50.0 µM) it was 92.2% (active).

On to `CCCCC(O)(c1ccc2nc(NC(=O)OC)[nH]c2c1)c1cccs1` (stereo not given), for which the growth inhibition is -7% in experiment [1] (setting [7]); 58% in experiment [1] (setting [8]); 7.8% in experiment [1] (at 50.0 µM); -4% in experiment [2] (setting [7]); 62% in experiment [2] (setting [8]); 74.8% (active) in experiment [2] (at 50.0 µM). The growth inhibition in experiment [3] (setting [7]) was -4%; in experiment [3] (setting [8]), 69%; in experiment [3] (at 50.0 µM), 49.5%; in experiment [4] (setting [7]), -15%; in experiment [4] (setting [8]) it was 10%; in experiment [4] (at 50.0 µM) it was 36%. In addition, the growth inhibition in experiment [5] (setting [7]) was -8%; in experiment [5] (setting [8]) it was 41%; in experiment [5] (at 50.0 µM), 35.5%; in experiment [6] (setting [7]) it was -5%; in experiment [6] (setting [8]), 62%; in experiment [6] (at 50.0 µM), 94.5% (active).

Consider `BrCC1(CBr)COC1`, for which the growth inhibition in experiment [1] (setting [7]) is 4%; in experiment [1] (setting [8]) it was 47%; in experiment [1] (at 50.0 µM) it was 3.85%; in experiment [2] (setting [7]), 5%; in experiment [2] (setting [8]), 64%; in experiment [2] (at 50.0 µM), 2.2%. For the same molecule, the growth inhibition in experiment [3] (setting [7]) was 6%; in experiment [3] (setting [8]) it was 56%; in experiment [3] (at 50.0 µM), 7.75%; in experiment [4] (setting [7]), -3%; in experiment [4] (setting [8]), 30%; in experiment [4] (at 50.0 µM), -8.15%. For the same molecule, the growth inhibition is 29% in experiment [5] (setting [7]); 94% (active) in experiment [5] (setting [8]); 87% (active) in experiment [5] (at 50.0 µM); 2% in experiment [6] (setting [7]); 87% (active) in experiment [6] (setting [8]); 9.45% in experiment [6] (at 50.0 µM).

As to `COC(=O)c1cc[nH]c(=O)c1`, the growth inhibition was -150% in experiment [1] (setting [7]); -166% in experiment [1] (setting [8]); 9.2% in experiment [1] (at 50.0 µM); -48% in experiment [2] (setting [7]); -56% in experiment [2] (setting [8]); 12.2% in experiment [2] (at 50.0 µM). In addition, the growth inhibition was -62% in experiment [3] (setting [7]); -68% in experiment [3] (setting [8]); 11.4% in experiment [3] (at 50.0 µM); -55% in experiment [4] (setting [7]); -70% in experiment [4] (setting [8]); -18.8% in experiment [4] (at 50.0 µM). Also, the growth inhibition in experiment [5] (setting [7]) was -71%; in experiment [5] (setting [8]) it was -86%; in experiment [5] (at 50.0 µM), 0.55%; in experiment [6] (setting [7]) it was -138%; in experiment [6] (setting [8]), -122%; in experiment [6] (at 50.0 µM), 60.8%.

As to `CC1=NC(=Cc2cccc(Cl)c2)C(=O)N1n1c(-c2ccccc2)nc2ccccc2c1=O`, the growth inhibition was 18% in experiment [1] (setting [7]); 73% (active) in experiment [1] (setting [8]); 68.5% in experiment [1] (at 50.0 µM); 21% in experiment [2] (setting [7]); 77% (active) in experiment [2] (setting [8]); 69.9% in experiment [2] (at 50.0 µM). Moreover, the growth inhibition in experiment [3] (setting [7]) is 11%; in experiment [3] (setting [8]), 71% (active); in experiment [3] (at 50.0 µM), 79.4% (active); in experiment [4] (setting [7]) it was 16%; in experiment [4] (setting [8]), 84% (active); in experiment [4] (at 50.0 µM), 78% (active). Also, the growth inhibition in experiment [5] (setting [7]) is -9%; in experiment [5] (setting [8]), 86% (active); in experiment [5] (at 50.0 µM) it was 74.7% (active); in experiment [6] (setting [7]), 11%; in experiment [6] (setting [8]), 81% (active); in experiment [6] (at 50.0 µM) it was 81.7% (active).

`O=C(O)c1ccc([N+](=O)[O-])o1`: the growth inhibition in experiment [1] (setting [7]) is 6%; in experiment [1] (setting [8]) it was 32%; in experiment [1] (at 50.0 µM), 61%; in experiment [2] (setting [7]) it was 1%; in experiment [2] (setting [8]), 16%; in experiment [2] (at 50.0 µM), 25.1%. Besides, the growth inhibition in experiment [3] (setting [7]) is 4%; in experiment [3] (setting [8]), 27%; in experiment [3] (at 50.0 µM) it was 70.8% (active); in experiment [4] (setting [7]), 3%; in experiment [4] (setting [8]) it was 11%; in experiment [4] (at 50.0 µM), 17.6%. The growth inhibition in experiment [5] (setting [7]) was -3%; in experiment [5] (setting [8]), 10%; in experiment [5] (at 50.0 µM), 38.3%; in experiment [6] (setting [7]) it was 6%; in experiment [6] (setting [8]), 41%; in experiment [6] (at 50.0 µM), 71.5% (active).

With `O=NN(CCCl)C(=O)NCCSSCCNC(=O)N(CCCl)N=O` (tested in a mixture with another compound), the growth inhibition in experiment [1] (setting [7]) was 29%; in experiment [1] (setting [8]), 62%; in experiment [1] (at 50.0 µM) it was 36.1%; in experiment [2] (setting [7]), 20%; in experiment [2] (setting [8]), 39%; in experiment [2] (at 50.0 µM), 38.6%. Also, the growth inhibition in experiment [3] (setting [7]) is 40%; in experiment [3] (setting [8]), 77% (active); in experiment [3] (at 50.0 µM) it was 59.1%; in experiment [4] (setting [7]) it was 14%; in experiment [4] (setting [8]), 29%; in experiment [4] (at 50.0 µM), 21.6%. Further, the growth inhibition in experiment [5] (setting [7]) was 30%; in experiment [5] (setting [8]), 38%; in experiment [5] (at 50.0 µM) it was 14.2%; in experiment [6] (setting [7]), 73% (active); in experiment [6] (setting [8]) it was 96% (active); in experiment [6] (at 50.0 µM) it was 72.1% (active).

In the case of `O=c1c(Cl)c(Cl)oc(Cl)c1Cl`, the growth inhibition in experiment [1] (setting [7]) was 42%; in experiment [1] (setting [8]) it was 98% (active); in experiment [1] (at 50.0 µM) it was 79.2% (active); in experiment [2] (setting [7]) it was 30%; in experiment [2] (setting [8]), 99% (active); in experiment [2] (at 50.0 µM) it was 98.3% (active). The growth inhibition in experiment [3] (setting [7]) is 45%; in experiment [3] (setting [8]), 99% (active); in experiment [3] (at 50.0 µM), 88% (active); in experiment [4] (setting [7]) it was 3%; in experiment [4] (setting [8]), 99% (active); in experiment [4] (at 50.0 µM), 94.5% (active). In addition, the growth inhibition in experiment [5] (setting [7]) is 43%; in experiment [5] (setting [8]), 99% (active); in experiment [5] (at 50.0 µM), 98.8% (active); in experiment [6] (setting [7]) it was 54%; in experiment [6] (setting [8]), 98% (active); in experiment [6] (at 50.0 µM), 97.2% (active).

In the case of `Cc1ccc(S)c(S)c1`, the growth inhibition in experiment [1] (setting [7]) is 65%; in experiment [1] (setting [8]), 53%; in experiment [1] (at 50.0 µM) it was 63.4%; in experiment [2] (setting [7]), 52%; in experiment [2] (setting [8]), 34%; in experiment [2] (at 50.0 µM), 35.9%. The growth inhibition in experiment [3] (setting [7]) was 44%; in experiment [3] (setting [8]), 28%; in experiment [3] (at 50.0 µM), 39.3%; in experiment [4] (setting [7]), 81% (active); in experiment [4] (setting [8]) it was 93% (active); in experiment [4] (at 50.0 µM) it was 77.7% (active). Also, the growth inhibition in experiment [5] (setting [7]) was 92% (active); in experiment [5] (setting [8]), 93% (active); in experiment [5] (at 50.0 µM) it was 64.6%; in experiment [6] (setting [7]) it was 95% (active); in experiment [6] (setting [8]), 93% (active); in experiment [6] (at 50.0 µM), 41.5%.

Values taken from PubChem BioAssay (NCI).
